Screening data from PubChem BioAssay.
ABHD5-PLIN5 inh: inhibitors of human ABHD5-perilipin-5 interaction; Q00G26+Q8WTS1; 0.78% of 360,000 active; inhibition, % at 4 µM; Split G. princeps luciferase complementation, luminescence, 4 h; AID 602281;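 active means inhibition above the mean inhibition across every tested compound plus 3 SD, cut at about 22% in these data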
rCAG binder: molecules binding r(CAG) RNA repeats. r(CAG) RNA repeat, TO-PRO-1 dye displacement fluorescence. 1.3% of 370,000 active. inhibition, % at 3 µM;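 active means inhibition above the plate cutoff, the mean of all test compounds on that plate plus 3 SD, cut at about 35% in these data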;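 further: higher means more dye released from RNA so lower well fluorescence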
LANA-H2A inh: blocks KSHV LANA binding to histone H2A/H2B; cell-free LANA-H2A/H2B peptide, fluorescence polarization; inhibition, % (concentration not given with the values); AID 2629; Q9QR71; 0.6% of 320,000 active; in the data active means inhibition mostly above about 10%, no sharp cut-off; inactive means mostly below about 6.7%
Rtt109 HAT inh: inhibitors of Candida albicans Rtt109/Vps75 histone acetyltransferase; purified Rtt109/Vps75, ThioGlo CoA-SH fluorescence, 4 h; 0.16% of 330,000 active; inhibition, % at 34.9 µM; Q5AAJ8; AID 540336;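 active means inhibition of at least 50% in every replicate; inconclusive means best replicate reaches 50% inhibition but some replicates fall short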
PRMT1 inh: PRMT1 (human) inhibition, primary screen. Q99873. recombinant PRMT1, activity-based probe fluorescence polarization. inhibition, % at 2.79 µM. 1.3% of 370,000 active;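 active means inhibition above about 21% made by adding two undisclosed values, limit read from the data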
ALR inh: blocks human ALR sulfhydryl oxidase activity; P55789; purified ALR, DTT oxidation, H2O2 HRP-luminol luminescence; inhibition, % (no concentration beside the values); 3.8% of 290,000 active; AID 485317;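 active means mean replicate inhibition above about 79%, with every replicate also reaching it, limit read from the data; inconclusive means only one of the two criteria met; inactive means mean below limit and not every replicate reaching it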
Target sequence (P55789 whole entry, looked up): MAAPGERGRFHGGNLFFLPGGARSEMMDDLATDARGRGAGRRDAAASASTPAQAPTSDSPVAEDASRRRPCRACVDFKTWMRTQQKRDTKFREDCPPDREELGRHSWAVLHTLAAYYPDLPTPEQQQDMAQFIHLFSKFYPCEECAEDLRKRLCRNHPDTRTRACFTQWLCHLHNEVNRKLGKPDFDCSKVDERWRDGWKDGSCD
Each line names hits and unclear results; the compound was inactive in the other large screens. The list is not random: actives were taken first. Their share in the collection is about 5.9%.

CC(=O)C[C@@H](O)CC(=O)[C@@H]1OC(=O)[C@@H](C)C/C=C\Cc2ccccc21	none (no result: ALR inh)
O=C(CCCc1c[nH]c2ccccc12)N1CCN(c2ccc(N3CCOCC3)nn2)CC1	ALR inh 90
CC(C)Cn1c(N)c(C(=O)CCl)c(=O)n(C)c1=O	ALR inh 98
CC(=O)Nc1ccc(SCc2csc(C)n2)cc1	ALR inh 98.7
OCC(CO)(CO)NCC(O)CN1c2ccccc2Sc2ccccc21 (centres undefined)	ALR inh 99 (no result: rCAG binder, PRMT1 inh)
CCOC(=O)N1CCN(C(=O)CCCCn2c(=S)[nH]c3ccsc3c2=O)CC1	ALR inh 96
CN(CC(=O)Nc1cccc2ccccc12)C(=O)c1ccc(NC(=O)CC#N)cc1	ALR inh 94
CC(=O)Nc1ccc(S(=O)(=O)N2CCN=C2SCc2cccnc2)cc1	ALR inh 98
O=C(O)CCC(=O)Nc1ccc(C(=O)OCC(=O)c2ccc(Cl)cc2Cl)cc1	ALR inh 96
S=c1[nH]nc(-c2cccnc2)n1/N=C/C=C/c1ccco1	none
COCCCN1C(=O)C(CC(=O)NC(c2ccccc2)c2ccccc2)CC(C(=O)N2CCCCCC2)=C1C (centres undefined)	none (no result: LANA-H2A inh, Rtt109 HAT inh, ALR inh)
O=C(O)c1cccc(-c2ccc(/C=N/NC(=O)C3COc4ccccc4O3)o2)c1 (centres undefined)	none
CCn1c(CN2CCOCC2)nnc1SCC(=O)Nc1ccc(C)cc1	none
CCCN1CCS(=O)(=O)N(Cc2cn(CC(=O)OCC)nn2)C(C(=O)OC)C1 (centres undefined)	none (no result: ABHD5-PLIN5 inh, LANA-H2A inh, Rtt109 HAT inh, ALR inh)
Cc1cccc(NC(=O)CSCC(=O)Nc2ccccc2N2CCCC2)c1	ALR inh 99
CCN(CC)c1ccc(NC(=O)CSc2nnc3nc(C)cc(C)n23)cc1	ALR inh 99
Nc1nc(SCC(=O)Nc2ccc([N+](=O)[O-])cc2)n[nH]1	ALR inh 97
CC1CC(C)CN(C(=O)CSc2nnc(N)s2)C1 (centres undefined)	ALR inh 95.2
COc1cc(C)c(-c2cc(C(=O)O)c(C)o2)cc1C(C)C	ALR inh 97.3
CCc1cc(=O)[nH]c(SCc2cccc3ccccc23)n1	ALR inh 98 (no result: rCAG binder, PRMT1 inh)
S=c1[nH]nc(-c2ccccc2)n1/N=C/C=C/c1ccco1	ALR inh 97
COC(=O)c1c(SCc2ccc(C#N)cc2)nc(=O)[nH]c1C	none
CN(C)S(=O)(=O)c1cccc(NC(=O)CCc2c[nH]c3ccccc23)c1	LANA-H2A inh active
Cc1ccc(OCC(=O)NNC(=S)NC(=O)c2cccs2)c(C)c1	ALR inh 98
COc1ccc(-n2c(CNC(=O)COc3ccc(Cl)cc3)n[nH]c2=S)cc1	ALR inh 88
O=C(/C=C/c1ccc(Cl)cc1)NCc1ccncc1	Rtt109 HAT inh 53
CCOc1ccc(NS(=O)(=O)c2ccc(NC(=S)NC(C)=O)cc2)cc1	none
O=C(CSc1ncccn1)Nc1cccc(S(=O)(=O)N2CCOCC2)c1	none
CCCCCCN1CCS(=O)(=O)N(Cc2ccc(Cl)cc2)C(C(=O)OC)C1 (centres undefined)	none (no result: ABHD5-PLIN5 inh, LANA-H2A inh, Rtt109 HAT inh, ALR inh)
CCN(CCNC(=O)c1cccc(N2CCCC2=O)c1)c1ccccc1	ALR inh 98
COC(=O)[C@]12C[C@H](CC(=O)NCC34CC5CC(CC(C5)C3)C4)C(=O)N(CCc3ccc(OC)c(OC)c3)C1=C[C@H](COCc1ccccc1)O[C@@H]2C	none (no result: ABHD5-PLIN5 inh, LANA-H2A inh, Rtt109 HAT inh, ALR inh)
O=C(Nc1ccc(N2CCCCC2)cc1)C1CCCN1S(=O)(=O)c1ccc(F)cc1 (centres undefined)	ALR inh 80
C(=C\c1ccccn1)/c1ccncc1	none
CCOC(=O)C1=C(C)N=c2s/c(=C\c3cccc(OCC(=O)O)c3)c(=O)n2C1c1ccccc1OC (centres undefined)	none
